The campaign covered roughly 4,800 compounds. About 410 (8.5%) showed an effect of 50% or more. The list comes from a sample in which strong results are over-represented; it also holds similar structures and randomly drawn compounds.
test system: Plasmodium falciparum; experiment: Confirmatory screen in NF54 pLDH assay, in single point, at 2uM, 72h; format: functional, Erythrocyte; conditions: timepoint 72 hour

| SMILES | % Inhibition [%] |
| --- | --- |
| COc1ccc(C(=O)N(C(=O)c2ccc(OC)cc2)c2c3c(nc4ccccc24)CCCC3)cc1 | 61 |
| Cc1ccc(-c2ccc(=O)n(CCC(=O)N3CCN(C4CCCCC4)CC3)n2)cc1 | 0 |
| CC(=O)NCC(=O)N(Cc1ccco1)C1(C(=O)NC2CCCCC2)CCCCC1 | 8 |
| c1ccc(-c2cccnc2NCc2cscn2)cc1 | -3 |
| COc1cccc(S(=O)(=O)N2CCC(OCCOc3ccccc3)CC2)c1 | 7 |
| O=C(c1cncc(Br)c1)N1CC[C@H](c2nc(C3CCOCC3)no2)C1 | 10 |
| Cc1ccc(-c2ccnc3c(C(=O)N4CCOCC4)cnn23)cc1C | 2 |
| Nc1c(-c2ccccc2)nsc1C(=O)NCC1CC1 | 9 |
| Cc1nnc2ccc(S(=O)(=O)N(Cc3ccc(F)cc3)c3cccc(Cl)c3)cn12 | 14 |
| N#Cc1cc2cc(Cl)cnc2nc1N1CCCCC1 | 16 |
| Cc1c(NC(=O)c2ccccc2-c2ccccc2)ccc(N2CCCC2=O)c1NC(=O)c1ccccc1-c1ccccc1 | -15 |
| Cc1cccc(NC(=O)Cn2ccc(C(=O)Nc3cccc(C)c3C)n2)c1C | -11 |
| CCn1nc(-n2cnnc2)c(NS(=O)(=O)c2ccc(Br)cc2C)c1C | 12 |
| Cc1ccc(NC(=O)c2c(Cl)cccc2Cl)c2c1CC(C)(C)O2 | -21 |
| C[C@]1(CCc2ccc(O)cc2)Nc2ccccc2-c2nc(=O)c(-c3ccc(F)cc3)nn21 | -12 |
| CCN1CCN(c2nc3ncn(CC(=O)NCCCc4ccccc4)c(=O)c3s2)CC1 | -2 |
| CN1C(=O)[C@H](O)N(c2cccc3ccccc23)C1=O | 9 |
| O=C(NCc1ccco1)c1nc(-c2ccncc2)cs1 | 10 |
| CN(C)CCN(C)c1ccc(Br)cc1NCc1cncn1C | 39 |
| O=C1CCC(Nc2ccc(Br)cn2)C(C2CC2)N1 (stereo not drawn) | 15 |
| CC(C)Cc1nsc(N2CCOC3CCN(C)CC32)n1 (stereo not drawn) | 11 |

| SMILES | % Inhibition [%] |
| --- | --- |
| Cc1ccc(S(=O)(=O)Nc2cccc(-c3csc(C)n3)c2)cc1 | 10 |
| Cc1ccc[n+](Cc2ccc3ccccc3n2)c1 | 53 |
| NC(=O)c1ccc(C(F)(F)F)n(CC(=O)N(Cc2ccc(F)cc2)C2CCCCC2)c1=O | -6 |
| CC[C@](O)(C(=O)N(C)Cc1ncon1)c1cccc(Cl)c1 | -13 |
| O=C(C[C@@H]1NC(=O)c2ccccc2NC1=O)NCc1ccc(Cl)cc1Cl | -6 |
| O=C1Nc2ccc(Br)cc2C1=O | 13 |
| COc1ccc(-c2cn3cc(C)nc3n2C)cc1 | 0 |
| O=C(Cc1nnc2ccc(C(=O)Nc3ccccc3)cn12)Nc1ccc(F)cc1 | 8 |
| CC(C)(C)c1noc(OCc2cccc(C#N)c2)n1 | 14 |
| CCN1C(=O)c2ccccc2N2C(=O)CC[C@@]12C(=O)Nc1cccc(OC)c1 | 96 |
| COc1ccc2c(c1)CN(Cc1ccccc1Cl)CC[C@H]1COC(=O)N21 | -1 |
| CC1CCN(C[C@H](O)C(F)(F)F)CC1 | 5 |
| C[C@H](Oc1ccc(F)cc1)C(=O)N1CCC(c2nc3cc(Cl)ccc3s2)CC1 | -1 |
| CCOC(=O)c1ncn(C2CCN(C(=O)c3cccc(Cn4ccnc4)c3)CC2)c1N | 5 |
| CC(CC1OCC(C[N+]2(Cc3ccccc3)CCCCC2)O1)CC(C)(C)C (stereo not drawn) | 56 |
| O=c1[nH]c(=O)n(S(=O)(=O)c2ccccc2)cc1F | 87 |
| CN(C)CCCNc1nc(N2CCCC2)c2c(c1C#N)CCN(C)C2 | 14 |
| CCN(C(C)=O)c1nc(CN2C(=O)N[C@](C)(c3ccc(F)cc3Br)C2=O)cs1 | 9 |
| CC(C)NC(=O)C(=O)Nc1nccs1 | -19 |
| O=C(Nc1nncs1)NC(C1CC1)C1CC1 | 5 |
| CCOc1cc(C(c2c(C)n(C)n(-c3ccccc3)c2=O)c2c(C)n(C)n(-c3ccccc3)c2=O)ccc1OCc1ccccc1 | 38 |

| SMILES | % Inhibition [%] |
| --- | --- |
| O=C(Cn1c(=O)n(Cc2ccco2)c(=O)c2ccccc21)NC1CCCCC1 | 10 |
| O=c1c2cc(F)c(F)cc2ncn1C[C@@H](O)CC1CCCC1 | 9 |
| O=C(Nc1ccccc1)C1=NN(CC(=O)N2CCCCC2)C(=O)CC1 | -1 |
| COc1c2c(cc3c1[C@@H](C#CCOc1ccccc1)[N+](C)(C)CC3)OCO2 | 68 |
| O=C([C@@H]1CCCN1c1ncc(C(F)(F)F)cc1Cl)N1Cc2ccccc2C1 | -18 |
| O=C(Cc1c[nH]c2ccccc12)N1CCc2ccccc2C1 | -17 |
| c1csc(CNC2CCCCCCC2)c1 | -2 |
| FC(F)(F)c1cnc(-c2csc(NC3CCCCC3)n2)c(Cl)c1 | 15 |
| COc1cc2c(cc1CNc1nc(N)nc3c1CCNCC3)CCC2 | 11 |
| CCc1ccc(C(=O)Nc2cnc(-n3ccnc3)nc2)cc1 | 29 |
| CCC(C)(CC)[C@@](O)(C#CC[N+]1(Cc2ccccc2)CCCCC1)c1ccccc1 | 22 |
| O=C(N[C@@H](Cn1nccn1)c1ccccc1)c1cc(Br)ccc1Cl | 75 |
| CCCN1C(=O)c2ccccc2N2C(=O)CC[C@@]12C(=O)Nc1ccccc1 | 97 |
| CC(C)(C)OC(=O)Nc1cccc(N)n1 | 8 |
| O=C1CCc2cc(N[C@@H](C(=O)N3CCCC3)c3ccccc3)ccc2N1 | 5 |
| COCCOC(=O)c1cc(C(F)(F)F)cc(C(=O)OCCOC)n1 | 11 |
| c1ccc(CCc2nnc3n2CCOC3)cc1 | 3 |
| Cc1cc(N)nc(Nc2ccc(Nc3ccccc3)cc2)n1 | 97 |
| CC(C)(C)n1ncc2c1NC(=O)C[C@@H]2c1c(F)cccc1Cl | -19 |
| CC1=NN(S(=O)(=O)c2ccc(F)cc2)C(=O)c2ccccc2O1 | 5 |
| c1cc(CN2CCN(C3CCCCCC3)CC2)ccn1 | -17 |
